# In PubChem BioAssay (EPA / NIEHS):
# Inconclusive results are not listed. Active and inactive are the calls of the source. How the source made its calls, unless noted: active means hit-call score of the fitted dose curve at least 0.9, where 1 is the maximum; inactive means score below 0.9.
# What was measured:
# [1] = molecular target: Nucleoli Translocation, AR (gene 367) (UniProt P10275); test: UPITT_HCI_U2OS_AR_TIF2_Nucleoli_Antagonist: University of Pittsburgh U2OS Androgen Receptor-Transcriptional Intermediary Factor 2 (AR-TIF2) Antagonism High Content Imaging Assay for Nucleoli Translocation (AID 2283997; active means hit-call score of the fitted dose curve at least 0.9, where 1 is the maximum)
# Outline: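 U2OS cells co-expressing red-fluorescent-tagged human AR and green-fluorescent-tagged TIF2, imaged by high-content microscopy for nucleolar red fluorescence. Antagonist mode against DHT; primary screen at 20 uM final (0.2% DMSO).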
# [2] = molecular target: Nucleoli Translocation, AR (gene 367) (UniProt P10275); test: UPITT_HCI_U2OS_AR_TIF2_Nucleoli_Agonist: University of Pittsburgh U2OS Androgen Receptor-Transcriptional Intermediary Factor 2 (AR-TIF2) Agonism High Content Imaging Assay for Nucleoli Translocation (AID 2283998; active means hit-call score of the fitted dose curve at least 0.9, where 1 is the maximum)
# Outline: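 U2OS cells expressing RFP-tagged human AR and GFP-tagged TIF2; red fluorescence in nucleoli quantified by high-content imaging. Primary screen at 20 uM final (0.2% DMSO); concentration-response 0.195–50 uM (0.5% DMSO), fitted upward versus DMSO.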
# [3] = molecular target: Ratio of Nucleoli Translocation and Cytoplasm, AR (gene 367) (UniProt P10275); test: UPITT_HCI_U2OS_AR_TIF2_Nucleoli_Cytoplasm_Ratio_Antagonist: University of Pittsburgh U2OS Androgen Receptor-Transcriptional Intermediary Factor 2 (AR-TIF2) Antagonism High Content Imaging Assay for Ratio of Nucleoli Translocation and Cytoplasm (AID 2283999; active means hit-call score of the fitted dose curve at least 0.9, where 1 is the maximum;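 further: antagonists lower the DHT-driven ratio of nucleolar to cytoplasmic red signal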)
# Outline: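 High-content imaging quantifies the red nucleolar:cytoplasmic fluorescence ratio in U2OS cells with AR-RFP and TIF2-GFP. Final concentrations are 20 uM (screen) or 0.195–50 uM (dose response), analysed against DHT as baseline.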
# [4] = CCTE_Simmons_MITO_max_resp_rate: CCTE's HepG2 Seahorse XF Respirometric Screening Assay at Maximal Respiratory State [uncoupled], Simmons Lab (AID 2284002); conditions: actives raise or lower the signal
# Outline: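 HepG2 oxygen consumption measured on Seahorse XF after FCCP uncoupling, following test compound injection; 7 concentrations from 125 nM to 100 uM final. Readings every 6 min over 72 min, three biological replicates; bidirectional fit versus DMSO.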
# [5] = CCTE_Harrill_HTTr_Viability_MCF7: CCTE's 6-hour Cell Viability Assessment for the High-Throughput Transcriptomics (HTTr) Platform, in MCF-7 cells cultured in DMEM + 10% fetal bovine serum, Harrill Lab (AID 2284010)
# Outline: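 Viability measured through PI dye exclusion by high-content imaging at 6 h post-dosing.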
# [6] = CCTE_Harrill_HTTr_Apoptosis_MCF7: CCTE's 6-hour Apoptosis Assessment for the High-Throughput Transcriptomics (HTTr) Platform, in MCF-7 cells cultured in DMEM + 10% fetal bovine serum, Harrill Lab (AID 2284011)
# Outline: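 MCF-7 cells in DMEM + 10% FBS exposed 6 h to chemicals over an eight-point dilution series. Caspase-3/7 activation imaged by high-content CellEvent Green staining; fitted bidirectionally versus DMSO.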
# [7] = molecular target: Ratio of Nucleoli Translocation and Cytoplasm, AR (gene 367) (UniProt P10275); test: UPITT_HCI_U2OS_AR_TIF2_Nucleoli_Cytoplasm_Ratio_Agonist: University of Pittsburgh U2OS Androgen Receptor-Transcriptional Intermediary Factor 2 (AR-TIF2) Agonism High Content Imaging Assay for Ratio of Nucleoli Translocation and Cytoplasm (AID 2284000; active means hit-call score of the fitted dose curve at least 0.9, where 1 is the maximum;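 further: hits raise the red nucleolar to cytoplasm ratio above vehicle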)
# Outline: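 U2OS cells expressing RFP-tagged human AR and GFP-tagged TIF2; high-content imaging ratio of nucleolar to cytoplasmic red fluorescence, fitted as gain of signal vs DMSO. Single point at 20 uM final (0.2% DMSO); concentration-response 0.195-50 uM final (0.5% DMSO).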
# [8] = CCTE_Shafer_MEA_acute_spike_number: CCTE's Neural Acute Assay for Total Number of Spikes, Shafer Lab (AID 2284008);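 on AC50: curve fitted for decrease in spike count so AC50 reflects inhibitors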
# Outline: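 Rat primary cortical neurons on 48-well MEA plates, DIV 13 or 15, at 37 C. 40 min baseline then 40 min with compound (0.03-40 uM); spikes detected at 8x rms noise, expressed as percent change from baseline.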
# [9] = CCTE_Shafer_MEA_acute_firing_rate_mean: CCTE's Neural Acute Assay for Mean Firing Rate, Shafer Lab (AID 2284009);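 further: analyzed for loss of signal so actives lower firing rate relative to DMSO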
# Outline: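 Rat primary cortical neurons on 48-well MEA plates, dosed at 0.03-40 uM on DIV 13 or 15; 40 min spontaneous activity recorded at 37 C before and after compound. Spike rate per electrode averaged per well, expressed as percent change from baseline.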
# [10] = CCTE_Harrill_HTTr_CellCount_MCF7: CCTE's Cell Proliferation Assessment for the High-Throughput Transcriptomics (HTTr) Platform, Harrill Lab (AID 2284012; active means hit-call score of the fitted dose curve at least 0.9, where 1 is the maximum;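 further: count of Hoechst-stained nuclei per well by high-content imaging in MCF-7 cells; cells exposed to compound for six hours; intended direction is loss of nuclei count meaning fewer cells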)
# Outline: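 Nuclei counting (Hoechst, high content imaging) in MCF-7 after a 6 h treatment at eight concentrations. Activity fitted bidirectionally, DMSO as negative control.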
# [11] = CCTE_Shafer_MEA_acute_burst_number: CCTE's Neural Acute Assay for Single-Electrode Bursts, Shafer Lab (AID 2284013)
# Outline: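 Primary rat cortical neurons on 16-electrode MEA wells, treated on DIV 13 or 15 with compound at 0.03-40 uM. Single-electrode burst count from 40-min recordings at 37 C before and after exposure; percent change from baseline per well, DMSO negative control.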
# [12] = CCTE_Shafer_MEA_acute_burst_duration_mean: CCTE's Neural Acute Assay for Mean Burst Duration, Shafer Lab (AID 2284014);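 further: hits are decreases in mean burst duration relative to DMSO controls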
# Outline: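 Rat primary cortical neurons on 48-well MEA, treated at DIV 13 or 15 with 0.03-40 uM in at least 3 wells. Value is percent change in mean burst duration, comparing 40 min recordings at 37 C before and during exposure.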
# [13] = CCTE_Shafer_MEA_acute_per_burst_spike_number_mean: CCTE's Neural Acute Assay for Average Number of Spikes Per Burst, Shafer Lab (AID 2284015);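 further: hits are decreases in mean spikes per burst versus baseline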
# Outline: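 We recorded spontaneous network firing of rat cortical neurons for 40 min before and 40 min during exposure to compound at 0.03-40 uM, at 37 C. Spikes were detected adaptively at 8x rms noise, and the change in average spikes per burst was fitted against DMSO.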
# [14] = CCTE_Shafer_MEA_acute_interburst_interval_mean: CCTE's Neural Acute Assay for Mean Interburst Interval, Shafer Lab (AID 2284016);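 further: percent change of mean interburst interval versus each well's own pre-dose baseline; curves fitted for decrease in interburst interval relative to DMSO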
# Outline: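 MEA recording of spontaneous network bursting in primary rat cortical cultures; mean interburst interval was compared before and after a 40-min compound exposure (0.03-40 uM) and expressed as percent change, relative to DMSO.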
# [15] = CCTE_Shafer_MEA_acute_burst_percentage_mean: CCTE's Neural Acute Assay for Percentage of Spikes in a Burst, Shafer Lab (AID 2284017);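 on AC50: curve fitted for loss of signal so potency reflects decreased burst percentage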
# Outline: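 Compounds were tested at 0.03-40 uM on primary rat cortical neuron networks grown over microelectrodes, with at least three wells per compound. Spontaneous firing was recorded for 40 min before and 40 min after dosing, and the change in burst percentage was computed per well.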
# [16] = CCTE_Shafer_MEA_acute_per_network_burst_spike_number_std: CCTE's Neural Acute Assay for Standard Deviation of Number of Spikes in a Network Burst, Shafer Lab (AID 2284020);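 further: fitted for decrease in spike-number SD versus DMSO so actives lower it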
# Outline: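 Rat primary cortical neurons on 48-well MEA (16 electrodes/well), treated DIV 13 or 15 at 0.03-40 uM, ≥3 wells per compound. 40 min recordings at 37 C before and after dosing; value is percent change in network-burst spike-number SD, negative direction vs DMSO.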
# [17] = CCTE_Shafer_MEA_acute_per_network_burst_electrodes_number_mean: CCTE's Neural Acute Assay for Mean Number of Electrodes in a Network Burst, Shafer Lab (AID 2284021);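 further: curves fitted for decreases only so hits reduce electrodes per burst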
# Outline: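 Rat primary cortical neurons on 48-well MEAs, DIV 13 or 15, were treated at 0.03-40 uM. Spikes were detected at 8x rms noise and recorded at 37 C. The mean electrodes per network burst in a 40 min exposure recording was expressed as percent change from a 40 min baseline.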
# [18] = CCTE_Shafer_MEA_acute_network_burst_percentage: CCTE's Neural Acute Assay for Percentage of Network Bursts, Shafer Lab (AID 2284022);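 further: curves fitted for loss so actives lower network burst percentage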
# Outline: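 Rat primary cortical neuron networks on 48-well MEA plates, DIV 13 or 15, treated acutely with compound (0.03-40 uM, at least three wells). Percent of spikes within network bursts compared between 40-min recordings before and during exposure at 37 C, expressed as percent change.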
# Nucleoli Translocation, AR (gene 367), sequence (P10275 whole entry, looked up): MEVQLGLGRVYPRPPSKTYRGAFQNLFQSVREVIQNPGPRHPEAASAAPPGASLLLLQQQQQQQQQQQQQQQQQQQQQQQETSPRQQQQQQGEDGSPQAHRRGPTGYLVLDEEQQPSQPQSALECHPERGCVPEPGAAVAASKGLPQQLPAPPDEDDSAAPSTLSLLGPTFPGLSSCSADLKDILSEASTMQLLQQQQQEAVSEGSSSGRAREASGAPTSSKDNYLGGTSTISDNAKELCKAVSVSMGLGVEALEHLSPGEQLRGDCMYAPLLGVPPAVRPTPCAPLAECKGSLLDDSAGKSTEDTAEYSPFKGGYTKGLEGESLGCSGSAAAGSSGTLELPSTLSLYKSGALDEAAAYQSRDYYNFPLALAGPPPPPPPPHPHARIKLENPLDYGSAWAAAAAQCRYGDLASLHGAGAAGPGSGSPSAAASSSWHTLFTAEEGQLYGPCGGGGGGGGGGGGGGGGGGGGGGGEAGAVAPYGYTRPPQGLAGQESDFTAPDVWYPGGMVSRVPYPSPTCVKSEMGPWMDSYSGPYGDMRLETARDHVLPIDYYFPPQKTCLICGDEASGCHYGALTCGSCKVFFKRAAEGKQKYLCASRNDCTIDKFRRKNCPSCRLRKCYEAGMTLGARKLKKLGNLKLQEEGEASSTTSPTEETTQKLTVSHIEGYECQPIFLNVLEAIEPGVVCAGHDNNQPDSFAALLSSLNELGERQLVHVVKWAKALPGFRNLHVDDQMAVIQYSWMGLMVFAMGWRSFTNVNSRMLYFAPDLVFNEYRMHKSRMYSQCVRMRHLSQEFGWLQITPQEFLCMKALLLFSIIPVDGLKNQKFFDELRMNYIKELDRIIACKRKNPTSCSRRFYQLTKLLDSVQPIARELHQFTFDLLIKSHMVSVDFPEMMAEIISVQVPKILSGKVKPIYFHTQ
# Ratio of Nucleoli Translocation and Cytoplasm, AR (gene 367), sequence (P10275 whole entry, looked up): as above
smiles,measurement,setting,value
CC(C)OC(=O)C(C)(C)Oc1ccc(C(=O)c2ccc(Cl)cc2)cc1,outcome,[1],inactive
same,outcome,[2],inactive
same,outcome,[3],inactive
same,AC50,[4],37.2 µM (active)
same,outcome,[5],inactive
same,outcome,[6],inactive
CSc1ccc(Oc2ccc(S(N)(=O)=O)cc2CN(C)C)cc1C,outcome,[1],inactive
same,AC50,[2],50 µM (active)
same,outcome,[3],inactive
same,AC50,[7],74.8 µM (active)
same,outcome,[8],inactive
same,outcome,[9],inactive
same,outcome,[5],inactive
same,outcome,[6],inactive
same,outcome,[10],inactive
same,outcome,[11],inactive
same,outcome,[12],inactive
same,AC50,[13],36 µM (active)
same,outcome,[14],inactive
same,AC50,[15],31.8 µM (active)
same,outcome,[16],inactive
same,outcome,[17],inactive
same,outcome,[18],inactive
COc1ccc(C(=O)Nc2nc3ccccc3c(NCc3ccccc3)c2C#N)cc1,outcome,[5],inactive
same,outcome,[6],inactive
CC(C)NCC(O)c1ccc(O)c(O)c1 (stereo not given),outcome,[8],inactive
same,outcome,[9],inactive
same,outcome,[5],inactive
same,outcome,[6],inactive
same,outcome,[11],inactive
same,outcome,[12],inactive
same,outcome,[13],inactive
same,outcome,[14],inactive
same,outcome,[15],inactive
same,outcome,[16],inactive
same,outcome,[17],inactive
same,outcome,[18],inactive
COC(=O)[C@H]1[C@H]2C[C@@H]3c4[nH]c5cc(OC)ccc5c4CCN3C[C@H]2C[C@@H](OC(=O)c2cc(OC)c(OC)c(OC)c2)[C@@H]1OC,AC50,[8],1.03 µM (active)
same,AC50,[9],1.04 µM (active)
same,outcome,[5],inactive
same,outcome,[6],inactive
same,AC50,[11],0.82 µM (active)
same,outcome,[12],inactive
same,AC50,[13],0.582 µM (active)
same,AC50,[14],4.18 µM (active)
same,AC50,[15],34.3 µM (active)
same,AC50,[16],20 µM (active)
same,outcome,[17],inactive
same,outcome,[18],inactive
Oc1ccc(O)cc1,outcome,[8],inactive
same,outcome,[9],inactive
same,outcome,[5],inactive
same,outcome,[6],inactive
same,outcome,[11],inactive
same,outcome,[12],inactive
same,outcome,[13],inactive
same,AC50,[14],20 µM (active)
same,outcome,[15],inactive
same,outcome,[16],inactive
same,outcome,[17],inactive
same,outcome,[18],inactive
CC(=O)CC(c1ccccc1)c1c(O)c2ccccc2oc1=O (stereo not given),outcome,[5],inactive
same,outcome,[6],inactive
CC(=O)O,outcome,[5],inactive
same,outcome,[6],inactive
NC(=Nc1ccccc1)Nc1ccccc1,AC50,[8],2.02 µM (active)
same,AC50,[9],2.03 µM (active)
same,outcome,[5],inactive
same,outcome,[6],inactive
same,AC50,[11],1.53 µM (active)
same,outcome,[12],inactive
same,outcome,[13],inactive
same,AC50,[14],1.27 µM (active)
same,AC50,[15],29.5 µM (active)
same,outcome,[16],inactive
same,outcome,[17],inactive
same,outcome,[18],inactive
O=C1O[C@H]([C@H](O)CO)C(O)=C1O,outcome,[5],inactive
same,outcome,[6],inactive
CC(COCC(C)OC(=O)c1ccccc1)OC(=O)c1ccccc1 (stereo not given),outcome,[5],inactive
same,outcome,[6],inactive
C=CCc1ccc(OC)c(OC)c1,outcome,[5],inactive
same,outcome,[6],inactive
CCCC(=O)O,outcome,[8],inactive
same,outcome,[9],inactive
same,outcome,[5],inactive
same,outcome,[6],inactive
same,outcome,[11],inactive
same,outcome,[12],inactive
same,outcome,[13],inactive
same,outcome,[14],inactive
same,outcome,[15],inactive
same,outcome,[16],inactive
same,outcome,[17],inactive
same,outcome,[18],inactive
COc1ccc(OC(F)(F)F)cc1CN[C@H]1CCCN[C@H]1c1ccccc1,AC50,[8],1.72 µM (active)
same,AC50,[9],1.73 µM (active)
same,outcome,[5],inactive
same,outcome,[6],inactive
same,AC50,[11],1.89 µM (active)
same,outcome,[12],inactive
same,AC50,[13],5 µM (active)
same,AC50,[14],7.18 µM (active)
same,AC50,[15],4.59 µM (active)
same,AC50,[16],2.75 µM (active)
same,outcome,[17],inactive
same,AC50,[18],3.09 µM (active)
O=C(O)CN(CC(=O)O)CC(=O)O,outcome,[8],inactive
same,outcome,[9],inactive
same,outcome,[5],inactive
same,outcome,[6],inactive
same,outcome,[11],inactive
same,outcome,[12],inactive
same,outcome,[13],inactive
same,outcome,[14],inactive
same,outcome,[15],inactive
same,outcome,[16],inactive
same,outcome,[17],inactive
same,outcome,[18],inactive
CN(C)C(=O)NC1(c2ccccc2)CCN(CCC[C@]2(c3ccc(Cl)c(Cl)c3)CCCN(C(=O)c3ccccc3)C2)CC1,outcome,[8],inactive
same,outcome,[9],inactive
same,outcome,[5],inactive
same,outcome,[6],inactive
same,outcome,[11],inactive
same,AC50,[12],1.07 µM (active)
same,AC50,[13],9.1 µM (active)
same,outcome,[14],inactive
same,AC50,[15],7.4 µM (active)
same,AC50,[16],7.62 µM (active)
same,AC50,[17],2.99 µM (active)
same,AC50,[18],7.5 µM (active)
COC(=O)CCCC(=O)OC,outcome,[5],inactive
same,outcome,[6],inactive
O=C(O)c1cccnc1,outcome,[5],inactive
same,outcome,[6],inactive
